In PubChem BioAssay:

Biological target: NADPH oxidase 2 (Homo sapiens) (UniProt P04839)
Experiment: compounds shifting NOX2 Amplex Red fluorescence – cell-based, HEK293-NOX2, PMA-stimulated, NOX inhibitor project, primary screen (AID 1159); further: test concentration not given here
Settings: 45 min, higher = more signal, called active from +8 up or from −8 down

Chain of NADPH oxidase 2 (Homo sapiens) (P04839 whole entry, looked up): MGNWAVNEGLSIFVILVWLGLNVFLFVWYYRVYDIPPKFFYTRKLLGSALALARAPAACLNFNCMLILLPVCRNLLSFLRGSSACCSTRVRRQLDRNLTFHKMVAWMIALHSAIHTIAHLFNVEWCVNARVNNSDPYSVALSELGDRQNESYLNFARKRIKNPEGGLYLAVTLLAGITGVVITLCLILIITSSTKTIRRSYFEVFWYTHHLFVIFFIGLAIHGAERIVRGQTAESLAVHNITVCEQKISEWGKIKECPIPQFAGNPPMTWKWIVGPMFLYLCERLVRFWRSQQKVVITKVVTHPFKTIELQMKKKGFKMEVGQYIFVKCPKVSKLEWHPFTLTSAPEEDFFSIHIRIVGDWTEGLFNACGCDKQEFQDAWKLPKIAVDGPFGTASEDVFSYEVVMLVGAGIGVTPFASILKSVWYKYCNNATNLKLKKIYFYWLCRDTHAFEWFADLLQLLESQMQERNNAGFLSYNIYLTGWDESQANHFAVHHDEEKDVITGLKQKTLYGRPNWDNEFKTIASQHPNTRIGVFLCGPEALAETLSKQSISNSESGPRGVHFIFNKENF

z-score, inactive:
C=C(CCCC)/C(=C/C[C@@H](OC(=O)c1ccncc1)c1ccc(CO)o1)c1cnc2ccccc2c1 0.194, CCc1cccc(NC(=O)O[C@H]2[C@H](OC(=O)Nc3ccccc3)[C@@H](OC(=O)Nc3ccccc3)[C@@H](OC)O[C@@H]2CO)c1 -6.71, C=CC[C@]1(C(=O)N2CCCCC2)N=C(c2ccc(OCCCO)cc2)O[C@H]1c1ccccc1N=[N+]=[N-] -1.88, C#C[C@H](O[Si](C#Cc1ccccc1)(C(C)C)C(C)C)c1ccccc1 0.146, CCOC(=O)C1=CC[C@@H](c2ccccc2)N(S(=O)(=O)c2ccc(C)cc2)[C@H]1C 0.21, O=C(N1CCCCC1)[C@@]1(CCS(=O)(=O)c2ccccc2)N=C(c2ccc(OCCCO)cc2)O[C@H]1c1ccccc1 -4.27, CC(C)(C)OC(=O)CC[C@]1(C(=O)N2CCCCC2)N=C(c2ccc(OCCCO)cc2)O[C@H]1c1ccccc1 -1.41, N#Cc1ccc(NN2C(C(O)CCc3ccccc3)C=CC3C(=O)N(c4ccccc4)C(=O)C32)cc1 (configuration not stated) -2.47, Cc1ccc(S[C@]2(C(=O)NC3CC3)CC(=O)N(Cc3cc(C(F)(F)F)cc(C(F)(F)F)c3)[C@@H]2c2ccc(CO)cc2)cc1 0.249, C#CCCCON=C1C[C@@H](O)[C@@H](O)[C@@H]2[C@@H]3C(=O)N(Cc4ccc5c(c4)OCO5)C(=O)[C@@H]3CC[C@@H]12 0.192, Cc1ccc(S(=O)(=O)N2[C@@H](c3ccccc3)C(C(=O)O)=CC[C@H]2c2ccccc2)cc1 -0.127

Biological target: NADPH oxidase 4 (Homo sapiens) (UniProt Q9NPH5)
Experiment: compounds shifting NOX4 Amplex Red fluorescence – cell-based, HEK293-NOX4, tetracycline-induced, NOX inhibitor project, primary screen (AID 1160)
Settings: HEK293-NOX4, Amplex Red H2O2 fluorescence, 45 min; higher = more signal, called active from +8 up or from −8 down

Chain of NADPH oxidase 4 (Homo sapiens) (Q9NPH5 whole entry, looked up): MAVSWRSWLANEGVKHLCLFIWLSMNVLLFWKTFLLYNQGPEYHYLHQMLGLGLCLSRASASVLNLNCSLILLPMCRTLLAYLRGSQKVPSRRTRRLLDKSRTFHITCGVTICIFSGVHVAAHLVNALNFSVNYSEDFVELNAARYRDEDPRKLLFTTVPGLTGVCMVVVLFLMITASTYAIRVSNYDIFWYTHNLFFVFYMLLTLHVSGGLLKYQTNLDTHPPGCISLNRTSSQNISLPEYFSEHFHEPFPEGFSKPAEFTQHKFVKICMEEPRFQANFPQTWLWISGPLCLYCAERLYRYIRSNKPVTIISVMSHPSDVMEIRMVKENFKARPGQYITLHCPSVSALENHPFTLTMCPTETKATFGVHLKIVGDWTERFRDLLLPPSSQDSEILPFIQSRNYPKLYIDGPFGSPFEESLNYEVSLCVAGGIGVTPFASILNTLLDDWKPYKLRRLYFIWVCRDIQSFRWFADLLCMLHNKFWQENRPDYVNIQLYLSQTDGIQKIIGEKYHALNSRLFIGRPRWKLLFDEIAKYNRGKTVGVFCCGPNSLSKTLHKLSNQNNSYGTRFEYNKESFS

z-score, inactive:
COc1cc(CO)cc(I)c1O[C@H]1C=C(C(=O)NCCO)C[C@@H](N(CC2CCCCC2)C(=O)c2cc3ccccc3oc2=O)[C@@H]1O 1.3, C=C(CCCC)/C(=C/C[C@@H](OC(=O)c1ccncc1)c1cccc(OCCO)c1)c1cc(C(=O)OC)ccc1OC 1.62, C=CCC(OC(C)=O)[C@@H]1[C@@H](N(Cc2ccc(-c3ccccc3)cc2)C(=O)c2ccc(-c3ccccc3)cc2)c2cc(OCCCO)ccc2N1C(=O)Cc1ccc(OC)cc1 (some centres not stated) 1.2, CC(=O)NCCCC[C@@H]1NC(=O)[C@H]2C[C@@H](C(=O)NCCCCCCN(C)C)[C@@H](c3ccc(O)cc3)N2C1=O -1.51, Cc1ccc(S[C@]2(C(=O)NC(C)C)CC(=O)N(C3Cc4ccccc4C3)[C@@H]2c2ccc(CO)cc2)cc1 -0.029, Cc1ccc(N2C(=O)c3ccccc3[C@](C)(C(=O)NCC(C)C)[C@@H]2c2ccc(CO)cc2)nc1 -0.657, [N-]=[N+]=NCc1ccccc1C[C@]1(C(=O)N2CCCCC2)N=C(c2ccc(OCCCO)cc2)O[C@H]1c1ccccc1CN=[N+]=[N-] -0.692, C=C(CCCC)/C(=C/C[C@H](OC(=O)c1ccncc1)c1cccc(OCCO)c1)c1cc(C(=O)OC)ccc1OC -1.72, O=C(CS)NCCCCCCNC(=O)[C@@H]1C[C@@H]2C(=O)N[C@@H](Cc3ccccc3)C(=O)N2[C@@H]1c1ccc(O)cc1 0.457, C=C(CCCC)C(=O)CC[C@@H](OC(=O)c1cccnc1)c1cccc(OCCO)c1 0.849, COc1ccc([C@H]2C[C@H]3C(Br)=C[C@]2(OC)C(=O)[C@]32CO2)cc1 0.295, C=C(C(=O)CC[C@H](OC(=O)c1ccccc1-c1ccccc1C(=O)O)c1ccc(CO)o1)C(C)C -0.621, C#CCCCON=C1C[C@@H](O)[C@@H](O)[C@@H]2[C@@H]3C(=O)N(Cc4ccc5c(c4)OCO5)C(=O)[C@@H]3CC[C@H]12 0.911, COC(=O)c1ccc(C#CC(NP(=O)(c2ccccc2)c2ccccc2)c2ccccc2)cc1 (configuration not stated) -0.556, CCOC(=O)C1=CC[C@@H](c2ccc(-c3ccc(OCc4ccccc4)cc3)c(OC)c2)N(S(=O)(=O)c2ccc(C)cc2)[C@H]1c1ccccc1 0.643, CC(c1ccccc1)C(O)C1C=CC2C(=O)N(C)C(=O)C2N1N(c1ccccc1)c1ccccc1 (configuration not stated) -0.411, C=C[C@H](OC)[C@@H](OC(=O)Nc1ccc(SC)cc1)c1ccc(O)c(F)c1 -1.66, C=C(CCCC)C(=O)CC[C@@H](OC(C)=O)c1ccccc1OCCO -0.852, CC(=O)NCCCC[C@@H]1NC(=O)[C@H]2C[C@@H](C(=O)NCCCCCCN(C)C)[C@@H](c3cccc(OCCO)c3)N2C1=O 0.301, CCCC=C(CCC)[C@@H](NS(=O)(=O)c1cccc(C(F)(F)F)c1)c1ccc(C(=O)OC)cc1 0.449, O=C(NCc1ccccc1)[C@@]1(Cc2ccccc2)COC(c2ccc(OCCCO)cc2)=N1 -0.556, [N-]=[N+]=NCc1ccccc1[C@H]1OC(c2ccc(OCCCO)cc2)=N[C@@]1(Cc1ccccc1N=[N+]=[N-])C(=O)NCc1ccccc1 0.522, NC(=O)NCC#Cc1ccc2c(c1)[C@]1(C(=O)N2)[C@H](C(=O)N2CCCCCCC2)[C@H]2C(=O)O[C@H](c3ccccc3)[C@H](c3ccccc3)N2[C@@H]1c1ccccc1OCCO 1.36, C#CCNC(/C=C/c1ccccc1)CO (configuration not stated) 0.813, O=C1C2C=CC(C(O)C(c3ccccc3)c3ccccc3)N(Nc3ccc([N+](=O)[O-])cc3)C2C(=O)N1c1ccccc1 (configuration not stated) -1.06, C=C(CCCC)/C(=C/C[C@@H](OC(=O)c1ccncc1)c1ccc(CO)o1)c1cnc2ccccc2c1 -0.546, CCc1cccc(NC(=O)O[C@H]2[C@H](OC(=O)Nc3ccccc3)[C@@H](OC(=O)Nc3ccccc3)[C@@H](OC)O[C@@H]2CO)c1 -1.24, C=CC[C@]1(C(=O)N2CCCCC2)N=C(c2ccc(OCCCO)cc2)O[C@H]1c1ccccc1N=[N+]=[N-] 0.898, C#C[C@H](O[Si](C#Cc1ccccc1)(C(C)C)C(C)C)c1ccccc1 -0.779, CCOC(=O)C1=CC[C@@H](c2ccccc2)N(S(=O)(=O)c2ccc(C)cc2)[C@H]1C -0.291, O=C(N1CCCCC1)[C@@]1(CCS(=O)(=O)c2ccccc2)N=C(c2ccc(OCCCO)cc2)O[C@H]1c1ccccc1 0.156, CC(C)(C)OC(=O)CC[C@]1(C(=O)N2CCCCC2)N=C(c2ccc(OCCCO)cc2)O[C@H]1c1ccccc1 1.02, N#Cc1ccc(NN2C(C(O)CCc3ccccc3)C=CC3C(=O)N(c4ccccc4)C(=O)C32)cc1 (configuration not stated) -3.59, Cc1ccc(S[C@]2(C(=O)NC3CC3)CC(=O)N(Cc3cc(C(F)(F)F)cc(C(F)(F)F)c3)[C@@H]2c2ccc(CO)cc2)cc1 -0.00878, C#CCCCON=C1C[C@@H](O)[C@@H](O)[C@@H]2[C@@H]3C(=O)N(Cc4ccc5c(c4)OCO5)C(=O)[C@@H]3CC[C@@H]12 0.773, Cc1ccc(S(=O)(=O)N2[C@@H](c3ccccc3)C(C(=O)O)=CC[C@H]2c2ccccc2)cc1 -0.375
